From PubChem BioAssay AID827 (SRMLSC, 2007) come the findings set out here.

Structures are written as SMILES. Hit rate of the full screen: of about 140,000 compounds, about 1,700 (1.2%) were called active. For the sample, actives were picked, then their nearest neighbours and some compounds at random. Values without a mark were called inactive.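 Rule for the calls: active = viability at or below a set limit, 4 SD under the median of all tested compounds (cut at about 3.7% in these data); inactive = the rest.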

As usually defined, the viability is a read-out of living cells in per cent, often relative to untreated cells.

This experiment in a line: growth suppression of PTEN-null HCT116, primary screen, cell-based, CellTiter-Glo (AID 827).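 Note: PTEN knockout HCT116 line with beta catenin targeted HCT116 as companion control.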 The following applies: 60 h, at 10 µM, active compounds read low.
With `COc1cccc(NC(=O)Cc2ccc(C)cc2)c1`, the viability is 113%.

For the molecule `COc1cc(NC(=O)Nc2ccc(C)cc2)cc([N+](=O)[O-])c1`, the viability was 79.8%.

As to `Cc1noc(COc2ccccc2OCC(O)CNC(C)(C)C)n1` (configuration not stated), the viability is 98.8%.

For the molecule `COc1ccccc1C(=O)Nn1c(-c2cccs2)nc2ccccc2c1=O`, the viability was 95%.

Regarding `COc1ccc(-c2cc(C(=O)NC(Cc3c[nH]c4ccccc34)C(=O)O)c(C)o2)cc1OC` (configuration not stated), the viability was 99.7%.

In the case of `CC(C)/C=N/NC(=O)c1cc(Br)ccc1O`, the viability is 89%.

On to `N=c1c2c(-c3ccccc3)c(-c3ccccc3)n(Cc3ccccc3)c2ncn1CCCO`, for which the viability was 1.76% (active).

On to `Cc1ccc(C(=O)N2CC(=O)Nc3ccccc32)o1`, for which the viability is 100%.

As to `Cn1c(C(=O)NCCN2CCc3ccccc3C2)cc2c(=O)[nH]c3ccccc3c21`, the viability is 75.8%.

On to `Cc1c(C(=O)NCCCc2ccccc2)cccc1[N+](=O)[O-]`, for which the viability is 44.8%.

`Cc1nc(NCCN)c(C#N)c2c1COC(C)(C)C2`: the viability is 101%.

As to `Cc1cc(Br)ccc1NC(=O)C1CCCO1` (configuration not stated), the viability was 97.1%.

For `C=CCOc1ccc(/C=N/NC(=O)C(C)Sc2ccccn2)cc1OCC` (configuration not stated), the viability was 103%.

In the case of `COc1ccc(OC)c(C2C3=C(N=c4s/c(=C\c5cccc(O)c5)c(=O)n42)c2ccccc2CC3)c1` (configuration not stated), the viability was 3.19% (active).

For the molecule `N=c1n(CCc2ccccc2)c2ccccc2n1Cc1ccccc1F`, the viability was 1.8% (active).

Regarding `Cc1ccc(CN2C(=O)N/C(=C/c3cc(C)n(-c4ccccn4)c3C)C2=O)cc1`, the viability is 84.5%.

On to `O=C(Nc1ccc2ccccc2c1)/C(=C\c1ccc2c(c1)OCO2)NC(=O)c1ccco1`, for which the viability is 95.8%.

`O=[N+]([O-])c1c(NCCO)cc(Sc2nc3ccccc3s2)c2nonc12`: the viability is 1.48% (active).

On to `O=C(NCCOCc1ccc(Cl)cc1)c1ncn[nH]1`, for which the viability was 101%.

Consider `CC(C)(C)CC(C)(C)NCC(O)COCCOc1ccc(Br)cc1` (configuration not stated), for which the viability is 1.74% (active).

For `CCOC(=O)/C(=C\c1ccc([N+](=O)[O-])cc1)C(=O)c1cc(C(C)=O)c(Nc2ccccc2)s1`, the viability is 1.45% (active).

Take `CCCCC(C(=O)OCC(=O)c1ccc(OC)cc1)N1C(=O)c2ccccc2C1=O` (configuration not stated): the viability was 97.5%.

With `CCOc1ccccc1C1CC(c2cccc(NS(C)(=O)=O)c2)=NN1C(=O)c1ccccc1` (configuration not stated), the viability was 84.5%.

With `CCCNC(=O)OC[C@H]1O[C@H](CCO/N=C/[C@@H](NS(=O)(=O)c2ccc(C)cc2)[C@H](C)/C=C/CC(=O)OC)C=C[C@@H]1Oc1ccc(OC)cc1`, the viability was 0.23% (active).

With `Cc1ccc(-n2[nH]c(C)c(/C=N/NC(=O)c3cccc([N+](=O)[O-])c3)c2=O)cc1C`, the viability is 2.5% (active).

`CCCCN(C)CCC(=O)Nc1ccc(Cl)cc1`: the viability is 91.2%.

For the molecule `Oc1c(CN2CCN(c3ccc(F)cc3)CC2)cc(Cl)c2cccnc12`, the viability is 4.32%.

As to `CC(=O)c1ccc(NC(=S)NC(=O)CC(C)C)cc1`, the viability was 98.8%.

`COC(=O)c1c(NC(=O)CN2CCN(S(=O)(=O)c3ccccc3[N+](=O)[O-])CC2)sc2c1CCC(C)C2` (configuration not stated): the viability was 93.5%.

`Cc1cccc(C(=O)OCC(=O)Nc2sc3c(c2C#N)CCC3)c1`: the viability is 95.8%.

On to `O=C(/C=C/c1ccccc1)c1ccccc1O`, for which the viability was 83.3%.

Consider `O=C(CCC(=O)c1cccs1)NCc1ccccc1`, for which the viability is 97.4%.

For the molecule `COc1ccc(C(=O)O/N=C(\N)Cc2ccc(Cl)cc2Cl)cc1OC`, the viability is 69.4%.

On to `CC(=O)NCCC(=O)Nc1nc(C)c(Cc2ccc3c(c2)OCO3)s1`, for which the viability is 99.8%.

In the case of `CC1CCCCN1C(=S)NCc1ccccc1` (configuration not stated), the viability is 94.7%.

Consider `CCOc1ccc(NC(=O)CCC(=O)N/N=C/c2ccc([N+](=O)[O-])s2)cc1`, for which the viability was 6.05%.

Take `O=C(Nc1c2c(nc3ccccc13)CCCC2)c1ccccc1Br`: the viability was 86.9%.

For the molecule `COc1cc(NS(=O)(=O)c2ccccc2)ccc1-n1nc(C)cc1C`, the viability was 94.5%.

As to `Cc1ccc(/C=N\n2c(-c3ccccc3)n[nH]c2=S)s1`, the viability was 109%.

For `Cc1ccc(C(=O)NCC2CCCO2)o1` (configuration not stated), the viability is 101%.

Consider `CCCNC(=O)NC(=O)COC(=O)CC(NC(N)=O)c1ccc(Cl)cc1` (configuration not stated), for which the viability is 103%.

For the molecule `Cc1cc(C(=O)COC(=O)CNC(=O)c2ccc(F)cc2)c(C)n1Cc1ccco1`, the viability was 96.4%.

Turning to `CNC(=S)N/N=C/c1cn(Cc2ccc(C)cc2)c2ccccc12`, the viability was 49.9%.

Take `Cc1ccc(Cl)cc1N1CCN(C(=O)c2cccc3c(=O)c(C)c(-c4ccccc4)oc23)CC1`: the viability was 1.24% (active).

For the molecule `O=C(/C(=C/c1cccc(Cl)c1)c1nc2ccccc2[nH]1)c1ccccc1`, the viability was 1.59% (active).

As to `COc1ccc(C2CC(c3ccccc3)=NN2C(=O)c2ccc(Cl)c([N+](=O)[O-])c2)cc1` (configuration not stated), the viability was 10.4%.

For `CCOC(=O)C1=C(c2ccc(OC)cc2)C(=O)c2ccccc2C1=O`, the viability was 1.48% (active).

On to `CCN1/C(=C/c2ccc3ccc(C)cc3[n+]2CC)Sc2ccccc21`, for which the viability was 2.61% (active).

Regarding `CCOc1ccc(C(=O)NC(=S)Nc2ccc(N3CCOCC3)c(Cl)c2)cc1[N+](=O)[O-]`, the viability was 70.2%.

Turning to `CC(Sc1nnc2c(n1)C1CCC2(C)C1(C)C)C(=O)Nc1ccccc1` (configuration not stated), the viability is 87.5%.

`Nc1nnc(SCC(=O)Nc2ccc3nc(SCC(=O)Nc4ccccc4)sc3c2)s1`: the viability was 72.2%.

Turning to `c1ccc(-c2cc3c(NCC4COc5ccccc5O4)ncnc3s2)cc1` (configuration not stated), the viability was 42.1%.

As for `COc1ccc(/C(N)=N/OC(=O)CCCc2ccccc2)cc1`, the viability was 94.9%.

`CC(=O)c1c(N2CCN(c3ccc(F)cc3)CC2)nc(=S)n(-c2ccccc2)c1C`: the viability is 93%.

Turning to `COCCCNC(=O)Cn1cc(/C=C(\C#N)C(=O)N2CCN(c3ccccc3)CC2)c2ccccc21`, the viability is 86.2%.

As for `CSCC[C@H](NC(=O)OC(C)(C)C)C(=O)N/N=C/c1cc2ccc(C)cc2nc1Cl`, the viability was 1.55% (active).

`COc1cccc2c1CCC(NC(C)=O)C2=O` (configuration not stated): the viability was 86%.

`N#Cc1ccc(C(=O)Nc2nc(-c3cccs3)c(C(=O)C(F)(F)F)s2)cc1`: the viability is 40.3%.

In the case of `O=C1/C(=C\c2ccccc2Cl)SC(=S)N1CCC(=O)N1CCCc2ccccc21`, the viability was 2.6% (active).

For the molecule `N=c1c2c(-c3ccccc3)c(-c3ccccc3)oc2ncn1Cc1ccco1`, the viability was 54.2%.

Take `CCCc1cc(=O)[nH]c(SCC(=O)N2CCN(S(=O)(=O)c3ccc(C)cc3C)CC2)n1`: the viability is 93%.

In the case of `Cc1noc(C)c1COC(=O)c1cc2ccccc2cc1O`, the viability was 86.5%.

In the case of `COc1ccc(C(=O)CSc2nnc(NC(=O)C3CC(=O)N(c4cccc(OC)c4)C3)s2)cc1` (configuration not stated), the viability is 94.8%.

Turning to `N#C/C(C(=O)N1CCOCC1)=C1/SC(Cc2ccc(F)cc2)C(=O)N1c1ccccc1` (configuration not stated), the viability is 89.2%.

Take `COc1ccc(CC(=O)N/N=C(\C)c2ccccn2)cc1`: the viability was 4.88%.

`CCN(CC)S(=O)(=O)c1ccc(C)c(NC(=O)COc2ccc(Br)cc2Cl)c1`: the viability was 84.6%.

Turning to `COc1ccc(/C=C2/C(=O)OCc3cc(OC)c(OC)cc32)c(OC)c1`, the viability was 71.4%.

With `CCOC(=O)c1ccc(N/C(=N/S(=O)(=O)c2ccccc2)c2ccccc2)cc1`, the viability is 102%.

In the case of `Cn1cc(/C=C/c2nc3ccccc3c(=O)n2-c2cccc([N+](=O)[O-])c2)c2ccccc21`, the viability is 62.3%.

In the case of `COC(=O)c1sc2ncccc2c1OCc1ccc(Cl)cc1Cl`, the viability is 63.7%.

In the case of `CSc1nc(-c2ccccc2)nc(C(Cl)Cl)n1`, the viability was 2.06% (active).

As to `COc1ccccc1OCC(=O)OCn1c(SC)nnc(C)c1=O`, the viability was 98.3%.

On to `O=C(Cc1ccc(Cl)c(Cl)c1)Nc1ccc(SC(F)F)cc1`, for which the viability was 26.6%.

For the molecule `CCOC(=O)c1c(C)[nH]c2c1-c1ccccc1C(=O)C2=O`, the viability is 1.66% (active).

For `CCCCOc1ccc(C(=O)NCc2ccncc2)cc1`, the viability was 70.3%.

Regarding `Cc1cc(C)cc(NC(=S)NCc2ccc(F)cc2)c1`, the viability was 78.2%.

Regarding `O=C1CCCCC(=O)c2ccccc2N1`, the viability is 97.7%.

With `NC1=C([N+](=O)[O-])C(c2ccccc2)C2=C(CCCC2=O)O1` (configuration not stated), the viability is 95.7%.

For the molecule `CN(C)S(=O)(=O)c1cc(NC(=O)CN2C(=O)NC3(CCCc4ccccc43)C2=O)ccc1Cl` (configuration not stated), the viability is 59.3%.

In the case of `O=C(Nc1cccc2ccccc12)c1onc2c1CCCC2`, the viability is 0.29% (active).

On to `O=C(CC(=O)N/N=C\c1cccc(Cl)c1Cl)NCc1ccccc1`, for which the viability was 90.4%.

As to `O=C(CCCN1C(=O)c2cccc3cccc(c23)C1=O)N1CCN(Cc2ccc3c(c2)OCO3)CC1`, the viability is 89.4%.

For `O=C(NCCc1ccccc1)C1CCC(Cn2c(=O)c3ccccc3n(Cc3cccnc3)c2=O)CC1` (configuration not stated), the viability was 63.7%.

`O=C(/C=C/c1ccc(Cl)cc1Cl)NCc1ccco1`: the viability was 96.5%.

Consider `CC(=O)NC(C)c1nc2ccccc2n1Cc1ccccc1F` (configuration not stated), for which the viability is 102%.

On to `Cc1ccc(C2=N/C(=C\c3ccc(OS(=O)(=O)c4ccc(C)cc4)cc3)C(=O)O2)cc1`, for which the viability is 92.6%.

`OCCCN1c2ccccc2Nc2nnc(-c3ccccc3)cc21`: the viability was 53.1%.

Regarding `COc1ccc(C/C(C)=N/NC(=O)c2cc(C)oc2C)cc1`, the viability is 98.5%.

`CCn1nc(C)c(/C=N/NC(=O)Cc2ccc(Cl)cc2)c1C`: the viability is 91.7%.

`CC1CCN(C(=S)NC2CC3CCC2C3)CC1` (configuration not stated): the viability was 95.9%.

As for `C=CCNC(=S)NNC(=O)c1ccc(Br)o1`, the viability is 94.9%.

As for `O=C(c1c(Cl)nc2sccn12)N1CCCc2ccccc21`, the viability was 81.7%.
